Measured values: PubChem BioAssay (EPA / NIEHS)
Active and inactive are the calls of the source. The calls were made as follows: active = hit-call score of the fitted dose curve at least 0.9, where 1 is the maximum; inactive = score below 0.9.

Experiment: ATG_GLI_CIS: Attagene CIS-FACTORIAL HepG2 Assay for human Zinc Finger Protein GLI1 (AID 2282945)
Conditions: HepG2, Attagene cis-factorial reporter mRNA, GLI element; actives raise or lower the signal
Procedure: ATG_CIS is a cell-based, multiplexed-readout assay that uses HepG2, a human liver cell line, with measurements taken at 24 hours after chemical dosing in a 24-well plate.ATG_GLI_CIS is one of 52 assay component(s) measured or calculated from the ATG_CIS assay. It is designed to make measurements of mRNA induction, a form of inducible reporter, as detected with fluorescence intensity signals by Reverse transcription polymerase chain reaction (RT-PCR) and Capillary electrophoresis technology.Data from the assay component ATG_GLI_CIS was analyzed into 1 assay endpoint. This assay endpoint, ATG_GLI_CIS, was analyzed with bidirectional fitting relative to DMSO as the negative control and baseline of activity. Using a type of inducible reporter, measures of mRNA for gain or loss-of-signal activity can be used to understand the reporter gene at the transcription factor-level as they relate to the gene GLI1. Furthermore, this assay endpoint can be referred to as a primary readout, because this assay has produced multiple assay endpoints where this one serves a reporter gene function. To generalize the intended target to other relatable targets, this assay endpoint is annotated to the dna binding intended target family, where the subfamily is zinc finger.
Human liver HepG2 cells are transiently transfected with multiple reporter transcription units (MRTUs) in 6-well plates using FuGene 6 reagent (Roche; 3 ml FuGene/1 mg DNA). The MRTU constructs are regulated by a cis-regulating element (promoter). […] A major difference between the CIS and TRANS system is that in CIS activities of endogenous TFs are measured, whereas the TRANS assay evaluates changes in activities of exogenous, chimeric NR-Gal4 proteins. […] At the end of 24 hour incubation, total RNA was isolated using TriZol reagent (Invitrogen). The isolated RNA is then reverse-transcribed using oligo(dT) primer and Mo-MLV reverse transcriptase (Invitrogen) with DNAse I (Ambion) treatment for 30 min. The one-tenth of the produced cDNA was amplified by PCR using Taq DNA polymerase (Invitrogen) and two reporter sequence-specific primers. The PCR products were fluorescently labeled by primer extension with 6-arboxyfluorescein (6-FAM) 5'-labeled reporter sequence-specific primer (2 min at 95 C, 20 s at 68 C and 10 min at 72 C) and these products were digested with 5U of HpaI (New England Biolabs) for 2h at 37 C. The fragments were purified using Qiaquick PCR columns (Qiagen), analyzed on an ABI 3130xL genetic analyzer (Applied Biosystems) with peak positions identified by using a set of X-rhodamine (ROX)-labeled MapMarker1000 molecular weight standards (BioVentures). The raw capillary electrophoresis data was processed using Attagraph software (Attagene).

SMILES | outcome | AC50
O=C(O)c1ccccc1Nc1cccc(C(F)(F)F)c1 | inactive | –
CC(=O)OCC(=O)[C@@]12N=C(C)O[C@@H]1C[C@H]1[C@@H]3CCC4=CC(=O)C=C[C@]4(C)[C@H]3[C@@H](O)C[C@@]12C | inactive | –
O=C1CCCC1 | inactive | –
[Cl][In]([Cl])[Cl] | inactive | –
CC(C)c1ccc2cc(C(C)C)ccc2c1 | inactive | –
CC(CC=O)CCCC(C)(C)O (stereo not given) | inactive | –
O=C1C=CC(=O)O1 | inactive | –
O=P(O)(O)Oc1ccccc1 | inactive | –
CCC(CO)CO | inactive | –
CCCCCCCC(C)=O | inactive | –
CNC(=S)N(C)C | inactive | –
Cc1ccc2c(c1)C(=O)c1ccccc1C2=O | inactive | –
CC1=Nc2ccc3ccccc3c2C1(C)C | inactive | –
CCCCCCOC(=O)C(C)CC (stereo not given) | inactive | –
COCCCOCCCOC | inactive | –
O=C(O)CCCC[C@@H]1SC[C@@H]2NC(=O)N[C@@H]21 | inactive | –
CC(C)C(=O)C(C)C | inactive | –
CC(C)(C)c1ccc(-c2ccc(C(C)(C)C)cc2)cc1 | inactive | –
CC(C)(Oc1ccc(C2CC2(Cl)Cl)cc1)C(=O)O (stereo not given) | inactive | –
CC(=O)Nc1nnc(S(N)(=O)=O)s1 | inactive | –

SMILES | outcome | AC50
C=CC(=O)OCCOC1C2CCC1C1CC=CC12 (stereo not given) | inactive | –
O=C(Cl)c1cc(C(=O)Cl)cc(C(=O)Cl)c1 | inactive | –
FC(F)(F)C(=NOCC1OCCO1)c1ccc(Cl)cc1 | inactive | –
Cc1ccc(OC(=O)CC(C)C)cc1 | inactive | –
CCOC(=O)c1ccc(N(C)C)cc1 | inactive | –
CO[Si](CCC1CCC2OC2C1)(OC)OC (stereo not given) | inactive | –
N#CCc1ccc(Cl)cc1Cl | inactive | –
C=C(C)C(=O)OCCOc1ccccc1 | inactive | –
C=CCCCCCCCCC(=O)OCCCC | inactive | –
OC1CCCC1 | inactive | –
CCCNC(=O)NS(=O)(=O)c1ccc(Cl)cc1 | inactive | –
O=C(c1ccc(O)cc1)c1ccc(O)cc1O | inactive | –
CCCCCCCCCCCCCCCC[n+]1ccccc1 | – | 60.1 µM (active)
O=CC1CC1 | inactive | –
O=CN1CCCCC1 | inactive | –
Cc1cc(C)c(C)cc1C | inactive | –
Cc1cccc(OCCOc2cccc(C)c2)c1 | inactive | –
COC(=O)c1ccc2cc(C(=O)OC)ccc2c1 | inactive | –
OCCNCc1ccccc1 | inactive | –
CCC(CC)C(=O)O | inactive | –
